From publication PMC4552634, “A New Set of Chemical Starting Points with Plasmodium falciparum Transmission-Blocking Potential for Antimalarial Drug Discovery” (PLoS ONE, 2015)
Like-named read-outs stand apart in the source and are kept apart here. The whole screen tested about 13,000 compounds, of which about 3,200 (25%) showed an effect of 50% or more. This is one part of the list.

System: P. falciparum stage V gametocytes
Design: BacTiter-Glo ATP luminescence viability of purified stage V gametocytes in 384-well plates, per cent inhibition versus DMSO
Details: 48 h, 5 µM, inhibitor

Compound	% Inhibition [%]	% Inhibition (% Inhibition) [%]
c1ccc(CN2CCC(NCc3ccc(-c4ccc(CNC5CCCC5)cc4)cc3)CC2)cc1 [TCMDC-140492]	108.5	–
NC(=O)c1cccc(C(=O)Nc2cccc(-c3csc(-c4nc5ccccc5[nH]4)c3)c2)c1 [TCMDC-132399]	-9.606	–
O=S(=O)(Nc1cc2c(cc1OCCCN1CCCCC1)CCNCC2)c1ccc(-c2ccc(Cl)cc2)cc1 [TCMDC-141753]	106.2	–
CCOC(=O)c1cccc(N/C(N)=N/c2nc(C)cc(NCCc3ccccc3)n2)c1 [TCMDC-138372]	76.13	–
COC(=O)c1cccc(NC(=O)NC2CCN(c3ccnc(Nc4ccc(F)cc4)n3)C2)c1 (stereo not drawn) [TCMDC-133606]	-36.49	–
COc1cc(Br)ccc1N1CCN(CCCCNC(=O)c2ccc(NC(=O)c3ccc(Cl)cc3)cc2)CC1 [TCMDC-138257]	6.971	–
CCCCCCn1c(Sc2ccc(C#N)c([N+](=O)[O-])c2)nnc1-c1ccc(N(C)C)cc1 [TCMDC-135618]	23.6	–
FC(F)(F)c1ccc2nccc(NN=Cc3ccccc3)c2c1 [TCMDC-142024]	-3.615	–
COc1ccc2nccc(N3CCCN(CCNS(=O)(=O)c4ccc5c(c4)NC(=O)CS5)CC3)c2n1 [TCMDC-134651]	20.86	–
O=C(O)c1ccc(OCOCOc2ccc(C(=O)O)c(O)c2)cc1O [TCMDC-131764]	13.72	–
CNC(=O)COC(=O)c1c2c(nc3ccccc13)C(=Cc1ccc3c(c1)OCO3)CCC2 [TCMDC-123900]	4.246	–
C=C[C@H]1CN2CC[C@H]1C[C@H]2[C@H](O)c1ccnc2ccc(OC)cc12 [TCMDC-125479]	–	-1.021
NCCCOc1cnc(-c2ccccc2)c2nc(-c3nonc3N)n(CCc3ccccc3)c12 [TCMDC-136216]	116.7	–
COC(=O)/C=C/c1ccc(CC(C)NCC(O)c2cccc(Cl)c2)cc1 (stereo not shown) [TCMDC-131433]	-3.295	–
Cn1nccc1C(=O)NCCNCc1ccc(-c2cccc(-c3nc4cc(F)ccc4[nH]3)c2)cc1.O=C(O)C(F)(F)F [TCMDC-133016]	-24.65	–
O=C(Nc1ccc(-c2cccc(-c3nc4ccc(F)cc4[nH]3)c2)cc1)Nc1ccc(F)c(F)c1F [TCMDC-133235]	-6.689	–
CSc1ccc2ccccc2c1CNCCCCCCNCc1c(SC)ccc2ccccc12 [TCMDC-137758]	72.82	–
Cc1cccc2[nH]c(-c3ccc(-c4cccc(NC(=O)NCc5cccc(F)c5)c4)cc3)nc12 [TCMDC-133295]	32.47	–
COc1ccc(-c2cccc(NC(=O)c3ccccc3)c2)cc1CN1CCCN(C)CC1 [TCMDC-132627]	80.03	–
